Our source for the INHIBITION values is ChEMBL document CHEMBL4513216, “Probing the Open Global Health Chemical Diversity Library for Multistage-Active Starting Points for Next-Generation Antimalarials” (ACS Infect Dis, 2020).

Hit rate of the full screen: of about 69,000 compounds, about 8,600 (12%) showed an effect of 50% or more. This is one part of a sample in which strong results are shown more often than they occur.

This assay concerns Plasmodium berghei. The experiment in a line: Screen against P. berghei liver stage (PbLuc), transformed with Luciferase, at 10uM. Type of assay: functional, HepG2. The note with it: tested at 10 uM.
As for `COc1cc(C(=O)N(Cc2cnn(C)c2)C(C)C)ccc1OC(C)C`, the INHIBITION is reported as 27.8%.
The value for `CN(C)Cc1cc(C2CCCCN2S(=O)(=O)Cc2ccccc2)nn1C` (configuration not stated) was 8.12%; that for `NC(=O)c1ccc(OCC(=O)N2CCCC2c2ccc[nH]2)cc1` (configuration not stated) was 28.2%.
The value for `Cc1cnc(C(=O)N2CCCC(Cn3cc(C4CC4)nn3)C2)cn1` (configuration not stated) was -66.7%; that for `Cn1ccc(CN2CCC3(CC2)CC(Nc2ccccn2)CO3)n1` (configuration not stated) was 37.9%; that for `O=C1COC2(CCN(Cc3cccs3)CC2)CN1c1ccccc1` was 26.8%.
The value for `COc1ccc(-n2ccc(C(=O)NCCN3CCCCCC3)n2)cc1` was 51.1%; that for `CC(=O)N1CCC(N2CC(Cc3nccc4ccn(C)c34)C2)CC1` was 28%; that for `Cc1nc(CSCCC(=O)NCC(=O)NC(C)C)cs1` was 29.4%.
In the case of `Cc1cnc(NC(=O)c2ccc(C3CCCN3CC(C)C)s2)s1` (configuration not stated), the INHIBITION is given as 64%.
Under `Cc1cccc(C)c1OCCNC(=O)C(C)n1cncn1` (configuration not stated) stands -42.3%.
The value for `COc1cccc(OCCc2nnc(NC(C)=O)s2)c1` was -8.9%; that for `O=C(CCNS(=O)(=O)c1ccc(F)c(F)c1)NCc1ccoc1` was 35.4%; that for `Cc1cc(C)n2cc(CN3CCC(N4CCN(C)C4=O)CC3)nc2n1` was 39.1%.
Turning to `CCOCc1ncn2c1CN(C(=O)Nc1ccccc1)CC2`, the INHIBITION was -27%.
Under `Cc1c(C(=O)NCC(C)(C)S(C)(=O)=O)cccc1-c1ccccn1` stands -53.2%; under `CCc1cc(NCCCNS(C)(=O)=O)nc(-c2ccncc2)n1`, 15.2%; under `Cc1cc(C2CCC2)nc(N2CCC3(CCCN(C)C3=O)C2)n1` (configuration not stated), -14.3%.
The value for `O=C(c1ccc(Cl)cc1)N1CCc2nc(C(=O)N3CCCC3)sc2CC1` was -29.3%; that for `CC(=O)NCCC(=O)NCc1cccnc1-n1cnc2ccccc21` was 60.1%.
The value for `CN(C(=O)c1ccco1)c1nc2c(s1)CCCC2` was -68.6%; that for `CCc1cccc(C)c1NC(=O)c1ccccc1N(C)S(C)(=O)=O` was 25.8%; that for `COc1ccc(CS(=O)(=O)CC(=O)NCC2CC2)cc1F` was 19%.
As for `CCc1cc(NCC(O)CN2CCCCC2)ncn1` (configuration not stated), the INHIBITION is recorded as 27.4%.
Under `c1n[nH]cc1CCCN1CCC(OC2CCCCC2)CC1` stands 11.8%; under `Cn1cc(C(=O)NCc2cn3c(n2)CN(CC2CCOC2)CC3)cn1` (configuration not stated), -11.6%; under `Cc1cc(C)c2c(N3CCN(Cc4ncccc4C)CC3)ncnc2n1`, 58.1%.
As for `COc1cc(C(=O)NCC2(N(C)C)CCN(C)CC2)c2ccccc2n1`, the INHIBITION came out at 68.4%.
Under `Cc1cc(N(C)C)nc(C2(C)CCCN2C(=O)c2ccn(C)n2)n1` (configuration not stated) stands 36.4%; under `c1cc(CN2CCO[C@H]3[C@H](OCC4CCCC4)CC[C@@H]32)ccn1`, 62.6%.
Under `Cc1ccc2c(n1)N(C)CCN(Cc1cnn(C)c1)C2` stands 49.4%; under `CCc1noc(C)c1C(=O)N1CCCC1Cn1cccn1` (configuration not stated), 45.7%; under `CCCN(CC(=O)N1CCNCC1)C(=O)c1cccc(Cl)c1`, 13.5%.
For the compound `O=C(CCn1cccn1)NCC(c1cccs1)N1CCCC1` (configuration not stated), the INHIBITION came out at 66.9%.
`CC(C)CNC(=O)[C@H]1CCS(=O)(=O)[C@@H]2CN(c3ncccn3)C[C@H]12`: the INHIBITION is 35.8%.
Under `Cc1nnsc1C(=O)NCc1cccnc1N(C)Cc1ccccc1` stands 44.6%.
The value for `Cc1oncc1C(=O)N[C@@H]1CN(Cc2ccco2)C[C@@H]2CCCO[C@@H]21` was 0.453%; that for `CC(Cn1cc(Br)cn1)C(=O)Nc1ccncc1` (configuration not stated) was -24.7%; that for `COCC(O)CN1CC(C)(C)CN(C(=O)CCc2ccccc2)CC1=O` (configuration not stated) was -39.8%.
The value for `Cc1nc(C(=O)N2CCC(c3cc(CCO)n(C)n3)C2)co1` (configuration not stated) was 19.3%.
In the case of `CN(C)CC(=O)N1CC(c2nn(C)c3nccnc23)C1`, the INHIBITION is -0.902%.
With `CN1[C@@H]2CC[C@H]1CN(C(=O)c1sccc1S(N)(=O)=O)CC2`, the INHIBITION was found to be 8.74%.
In the case of `CCNC(=O)[C@@H]1C[C@H](N)CN1c1cc(C(F)(F)F)nc(N2CCCC2)n1`, the INHIBITION is on record as -122%.
The value for `CC(C)c1noc(CCCC(=O)NC(C)c2nnc3n2CCC3)n1` (configuration not stated) was 50.2%; that for `Cc1ccc(-c2nc(CN3CCN(S(=O)(=O)N(C)C)CC3)cs2)o1` was 52.1%.
Under `O=C(N1CCOCC1)N1CCN(c2ccnc3ccsc23)CC1` stands 5.76%; under `C[C@H]1C[C@H]2CN(C(=O)c3ccncn3)CC[C@@H]2O1`, 35.8%.
Under `COc1cccc(OCCNCc2ccccc2)c1` stands 51.5%.
As for `CC1c2ncc(CN3CCN(C)CC3)n2CCN1Cc1cccnc1` (configuration not stated), the INHIBITION is recorded as 34.8%.
In the case of `CCCSCC(=O)N1C[C@H]2CC[C@@H](C1)N(Cc1ccccn1)C2=O`, the INHIBITION turned out to be 35.9%.
In the case of `Cc1cc(NC(=O)CN2CCN(c3nccs3)C(C)C2)no1` (configuration not stated), the INHIBITION came out at 19.2%.
The value for `CC(C)Cn1cc2nc(N3CCCC3)[nH]cc-2c1=O` was 47.4%.
The value for `Cc1cc(-c2cnn(CCNC(=O)c3cnn(C)c3)c2C2CC2)on1` was 10%; that for `Cn1ccnc1-c1ccc(NCC2COc3ccccc3O2)nn1` (configuration not stated) was -9.17%; that for `O=C(Cc1csc(-c2ccco2)n1)N1CCN(c2nccs2)CC1` was -21.7%.
Consider `COc1ncc(NCc2cc(C#N)cs2)cc1C(N)=O`, for which the INHIBITION is 11.4%.
The value for `OCC1(CNC2CCc3cc4c(cc32)OCCO4)CC1` (configuration not stated) was -122%.
Under `C[C@@H]1CN(Cc2ccccn2)C[C@]12CCN(Cc1cccnc1)C2=O` stands -38.1%; under `O=C(Cc1ccncc1)N1CCC2(CC1)CC(c1ccccc1)CO2` (configuration not stated), 95.5%.
Under `CSc1nc2ncc3c(=O)n(C)ccc3n2n1` stands -3.73%.
Consider `C[C@@H](O)CNC(=O)CCc1nc2cccnc2[nH]1`, for which the INHIBITION worked out at -2.13%.
Under `CCO[C@@H]1CCN(c2ccc(C)nn2)[C@@H]1Cc1cnn(C)c1` stands 24.8%.
The value for `CC(=O)N1CCO[C@@H]2CN(C(=O)NCc3cccnc3)CC[C@@H]2C1` was 12.1%.
Turning to `CN(Cc1cccnc1)Cc1cn2c(n1)CN(C1CCOCC1)CC2`, the INHIBITION was 4.57%.
Under `Cc1cncc(C(=O)N2CCc3ncc(Cn4cccn4)n3CC2)c1` stands 10.5%.
The value for `O=C(CN1C(=O)CCNC1=O)N1CCOC(c2ccc(F)cc2)C1` (configuration not stated) was -141%; that for `CCN1CCC(CC(=O)N2CCn3cccc3C2c2cccnc2)CC1` (configuration not stated) was 18.9%; that for `N#Cc1ccc(CN2CC3(CCCCN3c3cccnc3)CC2=O)cc1` (configuration not stated) was 57.1%.
The value for `COCC(=O)N1CCc2nc(C)nc(NC(C)C)c2CC1` was 35.8%; that for `O[C@@]1(c2ccccn2)CC[C@H]2CN(Cc3cccc(Cl)c3Cl)C[C@H]21` was 61.4%; that for `Cc1ccc(CCN2CCCC23Cc2ccccc2CNC3=O)cc1` (configuration not stated) was 54.9%.
As for `Fc1cnc(N2C[C@@H]3COC[C@]3(COc3ccccn3)C2)nc1`, the INHIBITION is on record as 43.1%.
The value for `CNC(=O)COc1ccccc1CNC1CCc2nc(C)nn2C1` (configuration not stated) was -24.4%; that for `c1cncc(-n2cnnc2CCCN2CCOCC2)c1` was 3.69%; that for `CCC1CCCCN1C(=O)Cn1cnc(C#N)n1` (configuration not stated) was 47.9%.
The value for `O=C1CC(c2ccncc2)C2(CCN(CCO)CC2)N1` (configuration not stated) was 47.8%; that for `CNc1cc(-c2ccncc2)ncn1` was 24.8%; that for `Cc1nc(O)cc([C@@H]2CN(S(=O)(=O)N(C)C)C[C@H]2c2ccccc2F)n1` was -6.15%.
With `CNC(=O)c1cnn2c(C3CCCN3C)ccnc12` (configuration not stated), the INHIBITION worked out at -6.73%.
On to `Cc1c(NC(=O)NC(C)CCO)cccc1OC1CCCC1` (configuration not stated), for which the INHIBITION is recorded as -16.9%.
Turning to `CC(C(=O)NC(N)=O)N(C)CCCc1cc(-c2ccccc2)no1` (configuration not stated), the INHIBITION is -28.36%.
The value for `CN(C)C(=O)CN1CCC2(CCCN(c3ncc(F)cn3)C2)C1=O` (configuration not stated) was 11.3%; that for `CC(C)CN1CCC(NC(=O)c2ccc(F)cc2Cl)CC1` was -23.4%; that for `Cc1cc(C)cc(Nc2nc(C)cc(=O)n2CC(=O)NC(C)C)c1` was 34.6%.
The value for `COCCOc1ccccc1CNCC1COC2(CCCC2)O1` (configuration not stated) was 81.5%; that for `COc1ccc(CNCc2c(C(C)C)nn(C)c2N(C)C)cn1` was 19.2%; that for `Cc1cc(NC(C)c2nncn2C2CCCC2)n2nc(C)cc2n1` (configuration not stated) was 35.8%.
`CS(=O)(=O)N1C[C@H](C(=O)Nc2cnccn2)C[C@H]2OCC[C@H]21`: the INHIBITION is 61.5%.
Under `CCn1cc(-n2cc3nc(N4CCC(C)CC4)[nH]cc-3c2=O)cn1` stands -85.9%; under `Cc1nc(C2CCCN2Cc2nccn2CC(F)(F)F)no1` (configuration not stated), 21.6%; under `CCC(NS(=O)(=O)N1CCOCC1)c1ccccc1OC` (configuration not stated), 4.41%.
The value for `Cn1ccc(CN2CCCC23CCN(Cc2ccccc2F)CC3)n1` was 53%.
The value for `CCCN1C[C@H](NC(=O)c2cccs2)[C@@H](c2ccc(OC)cc2)C1` was 31.6%; that for `Cc1noc(C)c1CN1C[C@H](OCc2ccncc2)[C@H]2OCCC[C@H]21` was -10.3%.
Turning to `O=C(CCN1CCCC1)Nc1c2c(cc3c1CCC3)CCC2`, the INHIBITION is reported as 6.29%.
The value for `COCCN1C[C@@H]2CC[C@H]1CN(Cc1cc(=O)c3cc(C)ccc3[nH]1)C2` was -23.5%; that for `COC(CNC(=O)C1CCCC1)c1ccc(C)s1` (configuration not stated) was 24.7%.
Under `Cc1cc(C)c2c(N3CCCN(C(=O)C4CCC4)CC3)ncnc2n1` stands 30.9%.
Under `Cc1ccc(CNC(=O)c2cc(Cn3ccnc3C(C)C)[nH]n2)o1` stands 63%; under `CC(C)N1CCO[C@@H]2CN(C(=O)Cc3cccs3)CC[C@@H]2C1`, 59.3%.
Consider `CC(C)(NS(C)(=O)=O)c1nc(-c2cccc(Cl)c2)no1`, for which the INHIBITION is -4.83%.
The value for `CC(NCC(=O)Nc1ccc(N2CCCCCC2)cc1)c1cccs1` (configuration not stated) was 64.9%.
As to `CC(NC(=O)CCC(C)(C)C)C(=O)Nc1ccc(-n2cncn2)cc1` (configuration not stated), the INHIBITION came out at 50%.
Under `Cc1nc2ccccc2nc1NCc1cccc(OCC2CCCO2)c1` (configuration not stated) stands 83.9%; under `CN1CCOC(C(=O)Nc2ccc3c(c2)nc(C2CC2)n3C)C1` (configuration not stated), 60.8%.
The value for `Cc1ccc(NC(=O)C(C)n2ccc(C(F)(F)F)n2)nc1` (configuration not stated) was 20.9%.
The value for `CS(=O)(=O)N1CCC(Nc2ccnc3ccc(Cl)cc23)CC1` was -20.6%.
